# FBW7 activator – activators of human E3 ligase FBW7. normalized activity (activation), % at 26.1 µM. AID 1259310. hit rate 0.13% among 650,000. AlphaScreen FBW7–phospho-cyclin E peptide binding, activator screen; in the data active = normalized activity above about 1.9%;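 note: purified mutant Fbw7 with reduced substrate affinity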
# GPR151 ag – activates the human receptor GPR151. PathHunter beta-arrestin GPR151 cells, luminescence. activation, % at 11.2 µM. hit rate 1% among 650,000. AID 1508602; in the data active = activation above about 4.9%;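 note: 0% = median of compound wells and 100% = cells with positive control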
# Target sequence (Q8TDV0 whole entry, looked up): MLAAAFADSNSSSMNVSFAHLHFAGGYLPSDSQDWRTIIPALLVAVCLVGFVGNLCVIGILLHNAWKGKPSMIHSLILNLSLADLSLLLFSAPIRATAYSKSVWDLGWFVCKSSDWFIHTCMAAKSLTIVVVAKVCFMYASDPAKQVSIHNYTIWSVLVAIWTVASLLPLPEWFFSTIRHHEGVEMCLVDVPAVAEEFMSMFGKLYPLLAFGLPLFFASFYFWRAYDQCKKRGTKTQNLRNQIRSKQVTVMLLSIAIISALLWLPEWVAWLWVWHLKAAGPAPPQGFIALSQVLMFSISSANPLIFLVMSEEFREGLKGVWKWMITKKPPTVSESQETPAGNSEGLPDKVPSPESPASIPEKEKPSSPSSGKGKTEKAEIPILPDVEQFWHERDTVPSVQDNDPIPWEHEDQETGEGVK
# TEAD-YAP block – TEAD-YAP interaction inhibition | HEK-TIYL cells, TEAD-Gal4/YAP UAS-luciferase luminescence | inhibition, % at 9.12 µM | hit rate 1.4% among 640,000 | AID 1259422; in the data active = inhibition above about 32%;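 note: 0% = median of test compound wells and 100% = reference inhibitor wells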
# MITF primary – human MITF inhibition, primary screen. O75030. AlphaScreen MITF homodimerization, bead proximity signal. inhibition, % at 2.6 µM. hit rate 0.91% among 650,000. AID 1259374; in the data active = inhibition above about 50%;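 note: 0% = vehicle wells with protein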
# * marks the source's active call; other numbers are inactive results. Hits are enriched below; roughly 3.4% of the tested compounds scored in any of these assays.
SMILES,FBW7 activator,GPR151 ag,TEAD-YAP block,MITF primary
COc1ccc(C2NCCS2)cc1OC (configuration not stated),0,0,-9,-6
COC(=O)c1cc(S(=O)(=O)Nc2c(Cl)cc(OC)cc2OC)cn1C,0,1,4,1
Cc1ccc(S(=O)(=O)NS(=O)(=O)CCCCCl)cc1,0,-1,4,19
Cc1ccc(-c2nc(Nc3ccccc3)s[n+]2CS(=O)(=O)c2ccccc2)cc1,0,-5,66*,9
CCOC(=O)c1nnn(-c2nonc2N)c1CN(Cc1ccccc1)C(C)C,0,1,44*,2
COc1cccc(/C=N/NC(=O)C(=O)NCc2cccnc2)c1O,0,-1,6,61*
CCCCc1ccc(NC(=O)c2ccc(N(C)S(C)(=O)=O)cc2)cc1,0,0,35*,-10
O=C(/C=C/c1cccc([N+](=O)[O-])c1)c1ccc(O)cc1,0,0,13,0
COc1ccc(-n2ncnc2-c2cccc(-n3ncc4cc(Nc5ccccc5F)ccc43)c2)cc1,0,2,38*,7
COc1cccc(NC(=O)c2cc3c(s2)-c2ccccc2S(=O)(=O)C3)c1,0,-1,-17,6
COc1cc2nc(C)n(C(=S)S)c2cc1OC,0,0,56*,14
O=C(N/N=C/c1ccc2ncccc2c1)c1ccco1,0,-9,41*,11
CN1CCN(c2ccc(-c3nc4ccc(C(=O)NCCO)cc4s3)cc2)CC1,0,-1,67*,-7
CC(Oc1ccc2c(c1)OCO2)C(=O)NNC(=O)Nc1cccc(Cl)c1Cl (configuration not stated),0,0,5,-18
COc1cc(OC)c(OC)cc1CNC1CCCc2ccccc21 (configuration not stated),0,1,4,44
C=CCn1c(C)c(/C=c2\sc3n(c2=O)C(c2ccccc2)C(C(=O)OCC)=C(C)N=3)c2ccccc21 (configuration not stated),0,1,1,-6
COc1cc(Nc2nc(NCCN3CCOCC3)c3ncn(-c4ccccc4)c3n2)cc(OC)c1OC,1,0,42*,7
COc1ccc(CCNC(=O)c2cccc(Nc3ccc(-n4ccnc4)cc3)n2)cc1,0,0,49*,4
CCOCCn1c2c(c3ccccc31)=NC1C=CC=CC1N=2 (configuration not stated),2.7*,-1,-26,8
CCOC(=O)N1CCc2c(sc(NCc3cccc(OC)c3OC)c2C(=O)Nc2ccc(OC)cc2OC)C1,0,0,37*,31
O=C(c1ccc2c(=O)n(CCc3ccccc3)c(SCc3cccc([N+](=O)[O-])c3)nc2c1)N1CCCC1,0,2,10,18
Cc1sc2ncnc(NC(C)c3ccc(-n4ccnc4)cc3)c2c1C (configuration not stated),0,1,47*,5
CN=c1scc(-c2ccccc2F)n1/N=C/c1ccc(O)c(O)c1O,0,-5,89*,4
O=C(Nc1ccc([N+](=O)[O-])cc1Br)c1ccccc1O,0,-2,78*,10
COc1ccc(/C=C(/C#N)c2nc3ccccc3[nH]2)cc1,0,-2,-51,2
SMILES,FBW7 activator,GPR151 ag,TEAD-YAP block,MITF primary
O=C(N/N=C/c1ccc(O)c2ncccc12)c1ccco1,0,1,-33,104*
COCCNC(=S)Nc1nc(OC)cc(OC)n1,0,0,1,11
O=C(CCc1nnc(-c2ccc3c(c2)OCO3)o1)N(Cc1ccccn1)CC1CCCO1 (configuration not stated),0,0,-5,-12
CC(=O)c1ccc(OCC(O)COc2ccc(C(C)=O)cc2)cc1,0,3,0,-3
Cc1[nH]c(=O)[nH]c(=O)c1S(=O)(=O)Nc1ccc2oc(-c3ccncc3)nc2c1,0,-1,-3,8
COc1cc(NC(=O)c2cccc(-n3ncc4cc(Nc5ccccc5F)ccc43)c2)cc(OC)c1OC,0,0,33*,-6
C(=N\n1cnnc1)/c1ccc(OCc2cccc3ccccc23)cc1,0,-1,-53,-8
O=[N+]([O-])c1cc(O)c2ncccc2c1,0,-2,21,103*
O=C(CSc1nc2cc(C(=O)NCCC3=CCCCC3)ccc2c(=O)n1C1CCCCC1)c1ccccc1,0,0,3,24
CC(=O)c1c(C)[nH]c2ccccc2c1=O,0,1,-6,-1
O=C(Nc1onc2c1CCCC2)c1ccc2c(c1)OCO2,0,-9,65*,6
O=C(O)c1cc(Nc2nc(-c3cccs3)cs2)ccc1O,0,1,3,-6
Cc1[nH]c2ccc(OC(F)(F)F)cc2c1CCNC(=O)c1cc([N+](=O)[O-])ccc1Cl,0,0,66*,6
COc1cc(/C=C2\SC(N3CCCC(C)C3)=NC2=O)ccc1O (configuration not stated),0,1,56*,2
O=C(Nc1c2c(nn1-c1ccc([N+](=O)[O-])cc1)CSC2)c1ccc2c(c1)OCO2,0,0,-10,7
CCCCN(C)C(=O)Cc1c(C(=O)O)[nH]c2ccc(Cl)cc12,0,0,8,8
COc1cc(N2CCOCC2)ccc1Nc1cc(Nc2ccccc2C(=O)N(C)C)c(C(F)(F)F)cn1,0,0,-1,27
N[n+]1cnn(CC(=O)c2ccc(Cl)cc2Cl)c1,0,1,3,-16
Cn1c(C(=O)NCCCN2CCCC2)cc2sccc21,0,0,-2,-10
CCC(C)c1ccccc1OCC(=O)Nc1ccc(C(C)=O)cc1 (configuration not stated),1,0,-48,-323
CCOC(=O)N1CCc2c(sc(NC(=O)c3ccccc3Br)c2C#N)C1,0,5,53*,-4
NC(=O)c1ccc(N2CCN(S(=O)(=O)c3ccccc3)CC2)c([N+](=O)[O-])c1,0,5,34*,3
c1ccc(-c2nnc3ccc(SCc4cccnc4)nn23)cc1,0,0,5,-1
NC(=O)C(=O)N/N=C/c1cccc(O)c1O,-1,1,-7,56*
O=C(CSc1nnc(-c2ccco2)c(-c2ccco2)n1)Nc1ccc(C(=O)O)cc1,-1,0,1,73*
SMILES,FBW7 activator,GPR151 ag,TEAD-YAP block,MITF primary
Fc1ccccc1CN1CCN(c2ccccn2)CC1,0,-1,-13,4
CN(C)CCCn1c(SCC(N)=O)nnc1-c1ccncc1,0,-1,3,8
O=C(c1ccccc1F)N1CCN(Cc2ccc(Br)cc2)CC1,0,-1,19,50
COc1ccc(CSc2n[nH]c(C)n2)cc1Br,0,-1,34*,5
Cc1ccc(NC(=O)CN(C)S(=O)(=O)c2ccc(Br)cc2)cc1C,0,1,-2,-13
C=CCc1cc(C)ccc1OCCN1CCCC1,0,2,-2,11

# Source: PubChem BioAssay
